Screening results from PubChem BioAssay.
Many of the other results were omitted from the sample, so hits are more common in it than they were.
TTR transcr act: TTR transcription activators in neuroblastoma reporter cells, primary screen, cell-based, luminescence, SH-SY5Y, TTR promoter Gaussia luciferase. 100% = recombinant luciferase protein wells. activation, % at 16.7 µM. actives 1.3% (n = 92,000);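 active means activation above the mean of all tested compounds plus 3 SD, cut at about 9.5% in these data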;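 further: cells exposed to compounds for one day before reading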
HuH7 TTR inh: TTR promoter reporter inhibitors in hepatoma cells, counter-screen for TTR transcription activator project, cell-based, luminescence, HuH7 hepatoma; shares compounds with TTR transcr act; HuH7 TTR promoter-Gaussia luciferase reporter; inhibition, % at 16.7 µM; actives 4% (n = 1,100); AID 1117279, 2014;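 active means average inhibition above the solvent-only control wells' mean plus 3 SD, cut at about 15% in these data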;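 further: inhibitors lower well luminescence so higher value means more inhibition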
TTR act confirm: TTR transcription activators, retest, confirmation, cell-based, luminescence, SH-SY5Y, triplicate; 1,100 tested, under 10 active; activation, % at 16.7 µM; shares compounds with TTR transcr act; SHSY5Y TTR promoter Gaussia luciferase; 100% = purified Lucia enzyme wells, no cells;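 active means mean activation above a set limit taken from the earlier primary screen, cut at about 11% in these data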
Of the large screens only hits and unclear results are named; the others gave an inactive call (follow-up assays come after a bar, where shown).

Cc1ccc(CN2CCCCC(NC(=O)Cc3cccs3)C2=O)cc1 (stereo not drawn)	none
CC(C)(C)CCN1C[C@@H]2C(CNC(=O)c3cc(Cl)cc(Cl)c3)[C@@H]2C1 (stereo partly drawn)	none
c1ccc(-c2nnc(-c3ccccn3)c(-c3ccccn3)n2)nc1	none
Cc1cccc(C)c1OCC(=O)NNC(=O)c1ccoc1C	none
COc1cccc(NC(=O)COC(=O)c2c(F)cccc2Cl)c1	none
O=C(NCCc1ccccc1)OCc1cn(-c2cccc(Cl)c2)nn1	none
CCCC/C=C1/[C@H](c2ccccc2)N(C)C2=N[C@@H](c3ccccc3)CC(=O)N21	none
Cc1cc(N2CCN(C)CC2)nc2ccc(NC(=S)N3CCCCCC3)cc12	TTR transcr act 9.7 | HuH7 TTR inh inactive | TTR act confirm inactive
COc1cccc(OCc2cc(C(=O)N3CCN(c4ccccc4O)CC3)no2)c1	TTR transcr act 11 | HuH7 TTR inh inactive | TTR act confirm inactive
Cc1cc(NC(=O)CCCn2nc([N+](=O)[O-])cc2C)no1	none
Cc1[nH]c2c(ccc3cccnc32)c1C	TTR transcr act 12.3 | HuH7 TTR inh inactive | TTR act confirm inactive
COc1cccc(C(=O)n2ccc3ccc(-c4ccc5ccn(C(=O)c6cccc(OC)c6)c5c4)cc32)c1	none
CCCCNC(=O)c1cc(S(=O)(=O)N2CCCCC2)oc1C	none
CCc1ccc(CCNC(=O)OC2CC3CC2[C@H]2CCCCN2[C@H]3Cc2ccccc2)cc1 (stereo partly drawn)	none
CCn1c(CN2CCOCC2)nnc1SCC(=O)Nc1cccc(C)c1	TTR transcr act 21.1 | HuH7 TTR inh inactive | TTR act confirm inactive
CN=C1S/C(=C/c2cc(C)n(Cc3ccccc3)c2C)C(=O)N1C	none
CCC(CC)n1c(C)cc(=O)n1C(CC)CC	none
O=C(CCCc1ccccc1)NC1CCSC1=O (stereo not drawn)	none
Cc1ccc(S(=O)(=O)N2CCCCC2)cc1C(=O)NCc1ccncc1	none
CC(OP(=O)(O)C(NC(=O)[C@H](Cc1ccc(O)cc1)NC(=O)OC(C)(C)C)C(C)C)C(=O)O (stereo partly drawn)	none
CCN=C1SC(C(=O)Nc2cccc(C)c2)CC(=O)N1CC (stereo not drawn)	none
O=C(Nc1ccc(F)cc1)N(Cc1cccs1)Cc1cc2cc3c(cc2[nH]c1=O)OCO3	TTR transcr act 27.5 | HuH7 TTR inh inactive | TTR act confirm inactive
COc1cc(NC(=O)c2ccc(OC)c([N+](=O)[O-])c2)ccc1NC(=O)c1ccco1	none
CCCCOCCCNC(=O)C[C@H]1C[C@@]2(C(=O)OC)C(=C[C@H](C(C)(C)C)O[C@@H]2C)N(Cc2ccc(Cl)cc2Cl)C1=O	none
O=C(NCc1ccccc1)OC1CCC12CCC(c1ccccc1)CC2 (stereo not drawn)	none
CCOC(=O)[C@]12CCCC=C1N(CCCOC)C(=O)[C@@H]2CC(=O)NCc1ccc(C)o1	none
CCCCC(=O)Nc1ccc(NC(=O)CCCC)nc1	none
Brc1cccc(Cn2ccc3ccc(-c4ccc5ccn(Cc6cccc(Br)c6)c5c4)cc32)c1	none
O=C(Nc1ccc(F)cc1)OCc1cn(Cc2ccc(F)cc2F)nn1	none
Cc1ccc(Cl)c(NC(=O)CSc2cccc[n+]2[O-])c1Cl	TTR transcr act 14.3 | HuH7 TTR inh inactive | TTR act confirm inactive
CCc1nnc(NC(=O)c2cccc(S(=O)(=O)N3CCN(C(C)=O)CC3)c2)s1	none
CCCC[C@H](C(=O)N(C)c1cccc(OC)c1)[C@@H](O)c1ccc(Cl)cc1	none
O=C(NCCc1ccccc1)c1cc(S(=O)(=O)N2CCCCC2)c[nH]1	TTR transcr act 14.7 | HuH7 TTR inh inactive | TTR act confirm inactive
Cc1cc(Br)ccc1OCCNCc1ccccc1	none
CCC(CO)Nc1ccn2nc(-c3ccccc3)cc2n1 (stereo not drawn)	TTR transcr act 26.2 | HuH7 TTR inh inactive | TTR act confirm inactive
C=CCN1C(=O)[C@H](CC(=O)NCc2cccc3ccccc23)[C@@]2(C(=O)OCC)CCCC=C12	none
Cc1cc(C)n(C(=O)CNC(=O)C(c2ccccc2)c2ccccc2)n1	none
CN1C2=N[C@H](c3ccccc3Br)CC(=O)N2/C(=C\c2ccccc2)[C@@H]1c1ccccc1	none
CC1(C)CC2CN(Cc3ccccc3)S(=O)(=O)N2C1 (stereo not drawn)	none
Nc1nc(Nc2ccccc2)sc1C(=O)c1ccccc1	none
COc1cccc(C2C(C#N)=C(N)Oc3cc(C)n(Cc4ccccn4)c(=O)c32)c1OC (stereo not drawn)	none
Cc1c(C(=O)N(Cc2ccc(N(C)C)cc2)C2CCS(=O)(=O)C2)oc2ccccc12 (stereo not drawn)	none
CCOC(=O)c1c(-c2ccccc2)oc2ccc(O)c(CN3CCOCC3)c12	none
CCCC/C=C1/[C@H](c2ccccc2)N(C)C2=N[C@H](c3ccccc3)CC(=O)N21	none
O=C(NC1CCCCN(Cc2ccc(Cl)cc2)C1=O)c1ccc2ccccc2c1 (stereo not drawn)	none
CC(=O)c1c(C(C)=O)c(C)n(-c2cccc3cccnc23)c1C	none
